Compound activity as filed in PubChem BioAssay.
RXFP1 agonist = activates the human relaxin receptor RXFP1. Q9HBX9. HEK293T-RXFP1 cAMP TR-FRET, 30 min; response scale: percent of porcine relaxin response, buffer zero. Potency, µM (series often up to 57.5 µM), usual class: activators. 370,000 tested, 0.3% active; active means well fitted activation curve with a large enough effect; inconclusive means small, poorly fitted or top-dose-only effect; further: nearly all actives have a fitted effect of over 60% in size
Target sequence (Q9HBX9 whole entry, looked up): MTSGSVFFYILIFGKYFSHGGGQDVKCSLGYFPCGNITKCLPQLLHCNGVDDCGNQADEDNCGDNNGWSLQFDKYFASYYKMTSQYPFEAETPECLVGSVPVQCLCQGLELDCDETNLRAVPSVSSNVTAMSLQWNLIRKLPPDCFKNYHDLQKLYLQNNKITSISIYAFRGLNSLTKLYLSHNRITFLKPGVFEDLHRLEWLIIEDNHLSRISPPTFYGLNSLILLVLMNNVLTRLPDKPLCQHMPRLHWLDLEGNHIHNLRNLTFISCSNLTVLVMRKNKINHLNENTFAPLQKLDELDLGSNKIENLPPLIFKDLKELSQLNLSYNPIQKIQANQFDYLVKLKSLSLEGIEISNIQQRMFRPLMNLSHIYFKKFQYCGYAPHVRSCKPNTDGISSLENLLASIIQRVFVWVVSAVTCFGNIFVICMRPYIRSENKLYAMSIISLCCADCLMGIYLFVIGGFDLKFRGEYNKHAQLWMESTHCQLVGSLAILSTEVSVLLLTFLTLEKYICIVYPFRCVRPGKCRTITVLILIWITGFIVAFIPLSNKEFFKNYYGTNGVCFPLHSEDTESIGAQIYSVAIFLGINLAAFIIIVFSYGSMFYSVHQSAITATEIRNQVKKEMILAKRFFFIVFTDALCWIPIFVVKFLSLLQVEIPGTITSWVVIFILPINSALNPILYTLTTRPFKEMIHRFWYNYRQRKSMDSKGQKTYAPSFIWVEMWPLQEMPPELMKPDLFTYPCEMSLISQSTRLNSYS
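HEK293T cells stably expressing RXFP1 were pretreated with the PDE4 inhibitor Ro 20174, exposed to compounds for 30 min at 37C, lysed, and cAMP was read by TR-FRET. Data normalized to buffer (basal) and 29 nM porcine relaxin (100%).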
RXFP1 antag = antagonists of human relaxin receptor RXFP1 | Q9HBX9 | 350,000 tested, 0.59% active | HEK293-RXFP1, relaxin-stimulated cAMP HTRF, 30 min; hits give low values | activity change, negative = inhibition, % at 57.5 µM | AID 1259400;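 active means activity change of -60% or lower, but not beyond a set lower limit; inconclusive means change between -60% and -40%, or beyond the set limit; inactive means change above -40%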
FBPA coupling cs = coupling enzyme interference in Giardia aldolase counter-screen | coupling enzyme system counterscreen, AmpLite Red fluorescence | activity change, negative = inhibition, % at 58.2 µM, hits read low | 290,000 tested, 0.67% active | AID 2472; in the data active means activity change below about -30%
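First, compound is pin-transferred into glyceraldehyde-3-phosphate coupling-enzyme reagent at 57.5 uM final and held 10 min at RT. Next, substrate, coupling system and AmpLite Red are added. After 20 min RT, fluorescence (525/598 nm) is read.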
gsp agonist = activates gsp, the McCune-Albright syndrome mutation; gsp mutant cells, cAMP HTRF, 30 min; Potency, µM (series often up to 76.9 µM), hits mostly activators; 340,000 tested, 0.13% active; active means well fitted activation curve with a large enough effect; inconclusive means small, poorly fitted or top-dose-only effect, or another doubt; inactive means no such curve, though single readings can be large or run the other way; cell line not stated here;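 further: phosphodiesterase inhibitor Ro 20-1724 added with compounds to block cAMP breakdown; nearly all actives have a fitted effect of over 60% in size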
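Cells in DMEM/10% FBS with G418 were pretreated with compounds in DMSO plus […] (300 uM stock) for 30 min at 37C. cAMP was measured by HTRF (cAMP-d2 plus anti-cAMP antibody-K) after 30 min at room temperature.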
Giardia kill = Giardia lamblia killing; Giardia lamblia trophozoite viability; activity change, % at 7.66 µM, hits read low; 340,000 tested, 0.15% active; in the data active means activity change below about -80%; inconclusive means between about -30% and that limit;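 further: parasites exposed to compound for two days anaerobically before the ATP read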
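Luminescent ATP signal served as the viability read-out, measured 15-30 min after adding ATP detection reagent to trophozoites that had been incubated with compounds for 48 hrs at 37 deg C anaerobically at 100 cells/well.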
gsp antag = gsp mutant antagonism | gsp-mutant cells, cAMP HTRF, 30 min | Potency, µM (highest dose often 76.9 µM), most hits filed as inhibitors | 340,000 tested, 0.4% active; calls by dose curve; cell line not stated here;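 further: intracellular cAMP measured with PDE inhibitor Ro 20-1724 present during compound exposure; nearly all actives have a fitted effect of over 65% in size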
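HTRF cAMP read-out (cAMP-d2 plus anti-cAMP antibody-K in lysis buffer, 30 min RT). Before lysis, cells are exposed to compounds with […] for 30 min at 37C in DPBS containing Ca/Mg, BSA and Tween 20.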
Of the large screens only hits and unclear results are named; the others gave an inactive call. Sampled rows, rich in hits. Any-hit rate of the full collection: about 1.6%.

C=CCn1c(Sc2ncc([N+](=O)[O-])s2)n[nH]c1=O	RXFP1 antag -80
CS(=O)(=O)c1oc(-c2ccc(F)cc2)nc1S(=O)(=O)c1ccc(Cl)cc1	RXFP1 antag inconclusive (no result: FBPA coupling cs, gsp agonist, Giardia kill, gsp antag)
C(=N\Nc1nc(Nc2ccccc2)nc(Nc2ccccc2)n1)/c1cccnc1	gsp agonist inconclusive
CN(C)CCNC(=O)/C(=C/c1ccc(-c2ccc(Cl)cc2Cl)o1)NC(=O)c1ccccc1	RXFP1 antag -70
Cc1ccc(NS(=O)(=O)c2cc(NC(=O)c3ccc4c(c3)NC(=O)CS4)ccc2C)c(C)c1	RXFP1 antag -63.3
Cc1nc(-c2coc3c(O)c(O)ccc3c2=O)cs1	none (no result: RXFP1 agonist, RXFP1 antag, gsp agonist, Giardia kill, gsp antag)
CN1C(=O)c2ccc(N(C)C)cc2C1=O	none
Cc1cccc(N2CC(C(=O)Nc3nnc(SCC(=O)Nc4cc(C)on4)s3)CC2=O)c1 (stereo not given)	FBPA coupling cs -44
COC(=O)c1ccc(CCc2cc(O)ccc2O)cc1	RXFP1 antag -72 (no result: RXFP1 agonist, FBPA coupling cs)
O=C(NC(=S)Nn1cnc2c(cnn2-c2ccccc2)c1=O)c1ccc(Cl)cc1	RXFP1 antag -72, gsp antag inconclusive
O=C(c1ccc(Nc2nccc(-c3cc4ccccc4s3)n2)cc1)N1CCC(N2CCCC2)CC1	none (no result: RXFP1 agonist, RXFP1 antag, gsp agonist, Giardia kill, gsp antag)
O=C(Nc1ccc2ccccc2c1)N1CCN(c2ncccc2C(F)(F)F)CC1	FBPA coupling cs -50
O=C(Nc1cccc2c1CCCC2)c1ccc(Cl)c([N+](=O)[O-])c1	RXFP1 antag -70
CC1(C)CC[C@]2(C(=O)O)CC[C@]3(C)C(=CC[C@@H]4[C@@]5(C)CC[C@H](O[C@@H]6O[C@H](C(=O)O)[C@@H](O)[C@H](O[C@@H]7OC[C@H](O)[C@H](O)[C@H]7O)[C@H]6O)C(C)(C)[C@@H]5CC[C@]43C)[C@@H]2C1	gsp antag 45µM (no result: RXFP1 agonist, RXFP1 antag, FBPA coupling cs, gsp agonist)
O=S(=O)(/N=S1/CC=CCN1S(=O)(=O)c1ccccc1)c1ccccc1 (stereo not given)	RXFP1 antag -72
COC(=O)/C=C1/S/C(=N/NC(=O)c2ccccc2OC)NC1=O	none (no result: FBPA coupling cs)
Cc1nc2sc(C(N)=O)c(N)c2c(C)c1CC(=O)c1ccccc1	RXFP1 antag inconclusive
CC(=O)c1ccc2c(c1)C1C=CCC1C(c1ccncc1)N2 (stereo not given)	FBPA coupling cs -32 (no result: RXFP1 antag)
CCc1ccccc1NC(=O)[C@@H](c1ccccc1)N1Cc2ccccc2C1=O	none (no result: RXFP1 antag, FBPA coupling cs, gsp agonist, Giardia kill, gsp antag)
CSc1oc(-c2ccc(F)cc2)nc1S(=O)(=O)c1ccccc1	none
COc1c(O)cc2oc3cc(O)c(CC=C(C)C)c(O)c3c(=O)c2c1CC=C(C)C	none (no result: RXFP1 agonist, RXFP1 antag, gsp agonist, Giardia kill, gsp antag)
Cc1ccc(-c2nnc(N3CCN(c4ccccn4)CC3)c3ccccc23)cc1	RXFP1 antag inconclusive, gsp antag 39.8µM
Cc1[nH]c(=S)c(C#N)c(C)c1CCC#N	RXFP1 antag -118.9, gsp agonist inconclusive
CCC(=O)c1ccc(OC(=O)Cc2ccc(OC)cc2)cc1	RXFP1 antag -113.2
Cc1noc(C)c1CSCc1ccc(Cl)cc1	none
CC1(C(=O)Nc2nc3ccccc3s2)CC1(Br)Br (stereo not given)	RXFP1 agonist 20µM
COc1cccc2[nH]c3c(N4CCC5(CC4)OCCO5)ncnc3c12	none
Cc1ccc(NC(NC(=O)OCCn2c([N+](=O)[O-])cnc2C)C(Cl)(Cl)Cl)cc1 (stereo not given)	none (no result: RXFP1 antag, gsp agonist, Giardia kill, gsp antag)
CCC(=O)N(C1=C(NC)C(=O)c2ccccc2C1=O)C(C)C	FBPA coupling cs -41.1
C[C@@H](c1ncncc1F)C(O)(Cn1cncn1)c1ccc(F)cc1F (stereo not given in full)	none (no result: RXFP1 agonist, FBPA coupling cs, gsp agonist, Giardia kill, gsp antag)
CC1(C)Cc2c(c(-c3ccco3)[nH]c(=O)c2C#N)CS1	FBPA coupling cs -42.6
COc1ccc(NS(=O)(=O)c2ccc(O)c(NC(=O)c3ccc(S(=O)(=O)N4CCCC4)cc3)c2)cc1	RXFP1 antag -60
COc1ccc(CN2CCC(CO)(CCOc3ccccc3)CC2)c(OC)c1C	none
O=C(OCc1ccccc1)N(CCCCN(CCCNCc1ccccc1)C(=O)OCc1ccccc1)CCCNCc1ccccc1	RXFP1 antag -94 (no result: RXFP1 agonist, FBPA coupling cs)
COc1ccc(-c2nc(N3CCN(S(=O)(=O)c4ccc(F)cc4)CC3)c3ccccc3n2)cc1	none (no result: RXFP1 agonist, RXFP1 antag, FBPA coupling cs, gsp agonist, gsp antag)
COc1cc(C2C(C#N)=C(N)Oc3c2ccc2ccccc32)ccc1OCC(=O)Nc1cccc(C)c1 (stereo not given)	RXFP1 antag -78
COc1c(F)c(F)c(C(=O)Nc2ccc3oc(-c4ccncc4)nc3c2)c(F)c1F	gsp antag 28.2µM
CCOc1cccc(-c2c(C(=O)N/N=C(\C)c3ccncc3)nnn2-c2nonc2N)c1	RXFP1 antag -62.5 (no result: FBPA coupling cs)
O=C1C(Nc2cccc(O)c2)=C(N2CCCCC2)C(=O)c2ccccc21	FBPA coupling cs -51.5
CCOc1c2c(c(-c3ccc4c(c3)OCO4)c3cc(OC)c(OC)cc13)C(=O)OC2	none (no result: RXFP1 agonist, RXFP1 antag, FBPA coupling cs, gsp agonist, gsp antag)
CCCc1[nH]nc2c1C(c1ccc(OC)c(CSC3=NCCS3)c1)C(C#N)=C(N)O2 (stereo not given)	FBPA coupling cs -41
COc1cc(NC(c2ccccc2)c2ccccc2)cc(OC)c1OC	gsp antag 11µM
CC(NC(=O)Cn1ncc(Cl)c(Cl)c1=O)C12CC3CC(CC(C3)C1)C2 (stereo not given)	RXFP1 antag -100, gsp antag inconclusive
CC(C)(C)c1cc[n+](C2=C([O-])c3ccccc3C(=O)/C2=N\S(=O)(=O)c2ccccc2)cc1	FBPA coupling cs -60, Giardia kill inconclusive
CCOc1cccc(C2C=C(c3ccc4c(c3)OCO4)NC(c3cccc(Br)c3)N2)c1O (stereo not given)	none (no result: RXFP1 agonist, RXFP1 antag, FBPA coupling cs, gsp agonist, gsp antag)
c1ccc(COc2ccc(OCCCNC3CCCC3)cc2)cc1	RXFP1 antag -86
O=C(c1ccc(N2CCN(C(=O)c3cccc(F)c3)CC2)cc1)c1cccc(F)c1	gsp antag 32µM (no result: FBPA coupling cs)
Cc1ccc(C)c(-n2c3nc(=O)[nH]c(=O)c-3cc3cc([N+](=O)[O-])ccc32)c1	RXFP1 antag inconclusive, FBPA coupling cs -47
CC(C)CCNC1c2ccccc2C(=O)N1Cc1ccccc1 (stereo not given)	none
O=C(N/N=C/c1ccc([N+](=O)[O-])s1)c1ccccc1Br	Giardia kill -95.9 (no result: FBPA coupling cs)
COC(=O)N1CCc2cc(OC)c(OC)cc2C1Cc1ccc(OC)cc1 (stereo not given)	none (no result: RXFP1 agonist, RXFP1 antag, gsp agonist, Giardia kill, gsp antag)
CC(C)S(=O)(=O)c1oc(-c2ccc(F)cc2)nc1S(=O)(=O)c1ccccc1	RXFP1 antag -105.7 (no result: FBPA coupling cs, gsp agonist, Giardia kill, gsp antag)
Cc1nc2ccccn2c1-c1csc(NCc2ccco2)n1	gsp agonist inconclusive
COc1cccc2c1C(=O)c1c(O)c3c(c(O)c1C2=O)C[C@@](O)(C(=O)CO)C[C@@H]3O[C@H]1C[C@H](N)[C@H](O[C@@H]2CCCCO2)[C@H](C)O1	none (no result: RXFP1 agonist, FBPA coupling cs, gsp agonist, Giardia kill, gsp antag)
O=C(N/N=C/c1ccccc1)c1cc(-c2ccc3c(c2)OCO3)n[nH]1	none
